Reference: PubChem BioAssay (NCI)
Compounds without any hit were thinned out: in the full panel of roughly 79,000, 15% have a hit. The source made the active and inactive calls. Cut-off read from the data, not from the text of the source: active = growth inhibition above about 70%; inactive = the rest.

Assays:
[1] = NCI Yeast Anticancer Drug Screen. Data for the rad52 strain (AID 147);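 note: 0% = growth of vehicle-treated control cultures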; details: S. cerevisiae rad52 mutant growth inhibition, active compounds read high
Procedure, shortened: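 Genetically altered yeast (DNA damage repair defect) treated with compound; inhibition calculated relative to vehicle.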

[2] = NCI Yeast Anticancer Drug Screen. Data for the wt1 strain (AID 149);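 note: 0% = growth of vehicle-treated wt1 cultures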; details: S. cerevisiae wt1 strain (SPY 50644) growth inhibition, active compounds read high
Procedure, shortened: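 Measured: growth of wt1 yeast under compound versus vehicle treatment, reported as inhibition.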

[3] = NCI Yeast Anticancer Drug Screen. Data for the rad50EPP+ strain (AID 151);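 note: 0% = growth of vehicle-treated control cultures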; details: S. cerevisiae rad50 mutant strain, active compounds read high
Procedure, shortened: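 Strain rad50EPP+; compound exposure; % growth inhibition vs vehicle.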

[4] = NCI Yeast Anticancer Drug Screen. Data for the mgt1 strain (AID 153); details: S. cerevisiae mgt1 mutant growth inhibition, active compounds read high
Procedure, shortened: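 Read-out: yeast growth inhibition vs vehicle control. Strain mgt1, drawn from a panel altered in DNA damage repair or cell cycle control.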

[5] = NCI Yeast Anticancer Drug Screen. Data for the rad50 strain (AID 155);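 note: 0% = growth of vehicle-only cultures of the same strain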; details: S. cerevisiae rad50 strain growth inhibition, active compounds read high
Procedure, shortened: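 Growth of the mutant yeast was measured after compound exposure and referenced to vehicle-treated cultures.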

[6] = NCI Yeast Anticancer Drug Screen. Data for the mec2-1 strain (AID 157); details: S. cerevisiae mec2-1 strain, active compounds read high
Procedure, shortened: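 Cells of the genetically defined mec2-1 yeast strain are incubated with test compound. Inhibition of growth is calculated against vehicle-treated controls.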

[7] = NCI Yeast Anticancer Drug Screen. Data for the rad14 strain (AID 159);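 note: 0% = growth of vehicle-treated control cultures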; details: S. cerevisiae rad14 strain growth inhibition, active compounds read high
Procedure, shortened: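 Here, inhibition of yeast growth was measured after compound exposure, using a strain with a genetic defect in DNA damage repair and vehicle-treated cultures as the reference.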

[8] = NCI Yeast Anticancer Drug Screen. Data for the sgs1 mgt1 strain (AID 161);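 note: 0% = growth of cultures given vehicle only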; details: S. cerevisiae sgs1 mgt1 strain, at 50.0 µM, active compounds read high
Procedure, shortened: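 Genetically altered yeast, compound exposure, growth inhibition relative to vehicle.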

[9] = NCI Yeast Anticancer Drug Screen. Data for the cln2 rad14 strain (AID 165);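 note: 0% = growth equal to vehicle treated cultures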; details: S. cerevisiae cln2 rad14 strain, at 50.0 µM, active compounds read high
Procedure, shortened: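 The screen exposed genetically defined yeast (cln2 rad14) to test compounds and scored growth inhibition relative to vehicle-treated controls.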

[10] = NCI Yeast Anticancer Drug Screen. Data for the bub3 strain (AID 167); details: S. cerevisiae bub3 mutant strain, active compounds read high
Procedure, shortened: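 Whole-cell yeast assay. The mutant strain was incubated with compounds, and growth inhibition was determined by comparison with vehicle-treated cells.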

[11] = NCI Yeast Anticancer Drug Screen. Data for the wt2 strain (AID 169);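 note: 0% = growth of vehicle-treated yeast cultures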; details: S. cerevisiae wt2 strain growth inhibition, active compounds read high
Procedure, shortened: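 Steps: yeast strain treated with compound; growth recorded; inhibition calculated relative to cultures given vehicle alone.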

[12] = NCI Yeast Anticancer Drug Screen. Data for the mlh1 strain (AID 171);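 note: 0% = growth of vehicle-treated control cultures of the same strain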; details: S. cerevisiae mlh1 strain growth inhibition, active compounds read high
Procedure, shortened: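 Yeast screen: mutant strain plus compound, growth scored against vehicle control wells.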

[13] = NCI Yeast Anticancer Drug Screen. Data for the mlh1 rad18 strain (AID 175); details: S. cerevisiae mlh1 rad18 strain growth inhibition; at 50.0 µM; active compounds read high
Procedure, shortened: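 Compound-treated yeast growth, normalised to vehicle controls. Strain bears defined DNA repair mutations.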

[14] = NCI Yeast Anticancer Drug Screen. Data for the rad18 strain (AID 177); details: S. cerevisiae rad18 mutant growth inhibition, active compounds read high
Procedure, shortened: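 Inhibition values reflect reduced yeast growth compared with vehicle-treated controls, using a strain engineered with a DNA damage repair defect.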

Measured: growth inhibition

S=P(N1CC1)(N1CC1)N1CC1
inactive: [1]; at 1.2 µM -1% | [1]; at 3.7 µM 2% | [1]; at 11.0 µM 3% | [1]; at 33.0 µM 4% | [1]; at 100.0 µM 16% | [2]; at 1.2 µM -3% | [2]; at 3.7 µM -3% | [2]; at 11.0 µM -2% | [2]; at 33.0 µM -2% | [2]; at 100.0 µM -22% | [3]; at 1.2 µM -4% | [3]; at 3.7 µM -5% | [3]; at 11.0 µM -4% | [3]; at 33.0 µM 7% | [3]; at 100.0 µM 34% | [4]; at 1.2 µM -5% | [4]; at 3.7 µM -2% | [4]; at 11.0 µM -1% | [4]; at 33.0 µM -1% | [4]; at 100.0 µM -1% | [5]; at 1.2 µM -3% | [5]; at 3.7 µM 0% | [5]; at 11.0 µM 4% | [5]; at 33.0 µM 6% | [5]; at 50.0 µM 28.6% | [5]; at 100.0 µM 23% | [6]; at 1.2 µM -5% | [6]; at 3.7 µM -3% | [6]; at 11.0 µM -1% | [6]; at 33.0 µM -2% | [6]; at 50.0 µM -0.7% | [6]; at 100.0 µM 5% | [7]; at 1.2 µM 0% | [7]; at 3.7 µM 3% | [7]; at 11.0 µM 5% | [7]; at 33.0 µM 9% | [7]; at 100.0 µM 20% | [8] 30.1% | [9] 6.4% | [10]; at 1.2 µM -3% | [10]; at 3.7 µM -2% | [10]; at 11.0 µM 0% | [10]; at 33.0 µM -6% | [10]; at 50.0 µM 13.8% | [10]; at 100.0 µM -11% | [11]; at 1.2 µM -1% | [11]; at 3.7 µM -2% | [11]; at 11.0 µM -2% | [11]; at 33.0 µM -17% | [11]; at 100.0 µM 2% | [12]; at 1.2 µM 0% | [12]; at 3.7 µM -1% | [12]; at 11.0 µM -2% | [12]; at 33.0 µM 1% | [12]; at 100.0 µM 7% | [13] -2.75% | [14]; at 1.2 µM -3% | [14]; at 3.7 µM -1% | [14]; at 11.0 µM 6% | [14]; at 33.0 µM 24%
active: [14]; at 100.0 µM 78%
